According to ChEMBL document CHEMBL1157539, “Thousands of chemical starting points for antimalarial lead identification” (Nature, 2010):

Legend:
Format in all cases: functional
Plasmodium falciparum [1] = assay: GSK_TCMDC: Inhibition of Plasmodium falciparum 3D7 in whole red blood cells, using parasite LDH activity as an index of growth. Test compounds present at 2uM
Plasmodium falciparum [2] = assay: GSK_TCMDC: Inhibition of Plasmodium falciparum Dd2 in whole red blood cells, using parasite LDH activity as an index of growth. Test compounds present at 2uM
HepG2 = assay: GSK_TCMDC: Percent inhibition of human HepG2 cell line. Test compounds present at 10uM.

Compound	Inhibition (Plasmodium falciparum [1]) [%]	Inhibition (Plasmodium falciparum [2]) [%]	Inhibition (HepG2) [%]
Cc1nc(C)c(CC(=O)Nc2cccc(-c3cccc(-c4nc5cccc(C)c5[nH]4)c3)c2)s1	92	35	43
N=C(/N=C(/NCCCCCCN/C(=N\C(=N)Nc1ccc(Cl)cc1)N1CCOCC1)N1CCOCC1)Nc1ccc(Cl)cc1	93	91	0
O=C(O)C(F)(F)F.O=S(=O)(NCCN1CCCC1)c1ccc(-c2ccc(CNCc3ccsc3)cc2)cc1	95	36	44
O=C(O)C(F)(F)F.c1cc(CNCC2CCCO2)cc(-c2ccc(-c3nc4ccccc4[nH]3)s2)c1 (stereo not drawn)	95	30	8
Br.NC1=NC2(CCCCC2)N(OCCCCCCC2CCCCC2)C(N)=N1	97	49	77
COc1ccc(S(=O)(=O)N2CCCc3ccc(Br)cc32)cc1N1CCN(C(=O)C(Cl)(Cl)Cl)CC1	97	93	23
Cl.NC1CCN(CCc2ccc(NS(=O)(=O)c3ccc(-c4ccccc4)cc3)cc2)CC1	100	19	17
CN(C)c1ccc(-c2nc3cc(N)ccc3[nH]2)cc1	100	97	1
Cc1[nH]c(C)c(-c2ccc(OCc3ccccc3)cc2)c(=O)c1Br	97	96	19
Cc1noc(C)c1-c1cccc(CNCc2cccc(-c3cccc(-c4nc5ccccc5[nH]4)c3)c2)c1.O=C(O)C(F)(F)F	100	54	22
CCCS(=O)(=O)N1CCC(CO)(Cc2ccccc2C(F)(F)F)CC1	97	57	0
O=C(Nc1cc(Cl)c(Cl)cc1NC(=O)c1cccc(-c2ccccc2)c1O)c1cccc(-c2ccccc2)c1O	100	100	79
CC1CN(c2cnn(C/C=C/c3ccc(NC(=O)c4ccc5nonc5c4)cc3)c(=O)c2Cl)CC(C)N1.O=C(O)C(F)(F)F (stereo not drawn)	94	35	71
COc1ccc(CNCCCCCCCNCc2ccc(Cl)c(Cl)c2)cc1Cl	90	18	27
CCN1CCN(Cc2ccc(-c3ccc(NS(=O)(=O)c4cccc5cccnc45)cc3)cc2)CC1.O=C(O)C(F)(F)F	90	42	29
Cc1cc2nc(-c3ccc(/C=C/C(=O)NCc4ccc(Cl)c(Cl)c4)cc3)[nH]c2cc1C	98	83	32
CCOc1ccc2c(c1)C(C)(c1ccc3c(c1)C(C)CC(C)(C)N3)CC(C)(C)N2 (stereo not drawn)	94	3	5
CC(C)c1ccc(NC(=O)c2ccc(NCCCN(C)Cc3ccccc3)c([N+](=O)[O-])c2)cc1	100	35	21
CSc1ccc(CN2CCC(CNC(=O)c3cc(-c4ccccc4F)cs3)C2)cc1.O=C(O)C(F)(F)F (stereo not drawn)	90	13	32
N#Cc1ccccc1C(=O)N(Cc1cncn1Cc1cccc(F)c1)CC1CC1	100	92	0
CC(C)Cc1ccc(N2CCN(CCCCNC(=O)c3ccc(NC(=O)c4cc(C(F)(F)F)cc(C(F)(F)F)c4)cc3)CC2)cc1	100	100	15

Compound	Inhibition (Plasmodium falciparum [1]) [%]	Inhibition (Plasmodium falciparum [2]) [%]	Inhibition (HepG2) [%]
Nc1ccc(-c2nc3cc(Oc4ccc5[nH]c(-c6ccc(N)cc6)nc5c4)ccc3[nH]2)cc1	100	99	18
Cc1ccc(NC(=O)NC2CCN(c3ccnc4cc(Cl)ccc34)C2)cc1.O=C(O)C(F)(F)F (stereo not drawn)	100	96	19
O=C(O)C(F)(F)F.Oc1ccc(CC2CCCN(c3nc(NCCCOc4ccccc4-c4ccccc4)nc(N4CCNCC4)n3)C2)cc1 (stereo not drawn)	95	77	56
COc1cc(C)nc2ccc(NC(=O)COCC(=O)Nc3ccc4nc(C)cc(OC)c4c3)cc12	100	41	67
CC(c1cccc(Nc2nccc(-c3c(-c4cccc(NC(=O)c5c(F)cccc5F)c4)nn4ccccc34)n2)c1)S(C)(=O)=O (stereo not drawn)	98	99	76
CC[C@H](C)CNC(=O)c1cncc(-c2ccc(CNCCCc3ccccc3)cc2)c1.O=C(O)C(F)(F)F	100	99	19
N#Cc1cc(C(=O)c2cc(Br)ccc2O)cn(C2CCCCC2)c1=O	89	9	3
CCN(CCC1(c2ccc(Cl)c(Cl)c2)CN(C(=O)c2cc(OC)c(OC)c(OC)c2)CCO1)C1CC2c3ccccc3CC21 (stereo not drawn)	80	65	26
CNC(=O)c1cnc(Nc2ccc(N3CCN(C)CC3)c(C)c2)nc1NC.Cl	97	38	19
CS(=O)(=O)Cc1ccc(Nc2nccc(NC3CCN(c4nccc(C(F)(F)F)n4)CC3)n2)cc1	88	23	34
COCCOc1cccc(CN2CCC(c3cc4nc(C)cc(C(F)(F)F)n4n3)C2)c1.O=C(O)CC(O)(CC(=O)O)C(=O)O (stereo not drawn)	85	74	25
Cc1cc(-c2ccc3c(c2)CCN(CCC2CCC(NC(=O)/C=C/c4cccc(Cl)c4)CC2)CC3)on1.Cl (stereo not drawn)	100	49	16
O=C(NCCCCCN1CCC(c2c[nH]c3ccccc23)CC1)c1ccc(-c2cccnc2)cc1	89	10	29
COc1ccc(CN(C)CCCSc2ccc(NC(=O)c3cccc4c(=O)cc(-c5ccccc5)[nH]c34)cc2)cc1OC	93	94	15
c1ccc(CN2CCCN(c3ccc4c(c3)CCN(Cc3ccc(-c5ncc[nH]5)cc3)CC4)CC2)cc1	100	73	6
CC(C)c1ccc(CN2CCC(CNC(=O)c3cc(-c4ccccc4F)cs3)C2)cc1.O=C(O)C(F)(F)F (stereo not drawn)	100	29	32
COc1ccc(OCC(=O)Nc2cc(-c3nc4ccccc4[nH]3)ccc2Cl)cc1	94	33	18
C=CCn1c(SCC(=O)Nc2cc(Cl)ccc2Cl)nc2sc(C)cc2c1=O	97	96	8
FC(F)(F)c1ccc2[nH]c(-c3cccc(-c4ccc(CNCCc5ccncc5)cc4)c3)nc2c1.O=C(O)C(F)(F)F	99	100	23
CCCN(CC1CC1)c1ncc(-c2cccc(CNCc3ccccc3O)c2)cn1	97	98	15
CCc1ccc(C2CCN(CCCCNC(=O)c3ccc(NC(=O)c4ccc(Cl)cc4)cc3)CC2)c(OC)c1	100	80	26

Compound	Inhibition (Plasmodium falciparum [1]) [%]	Inhibition (Plasmodium falciparum [2]) [%]	Inhibition (HepG2) [%]
COc1ccccc1Cc1c(C)nc2nc(N)nc(N)c2c1C.Cl	96	2	69
N#Cc1ccc(C(=O)Nc2ccc(Cl)c(N3CCN(CCc4ccccc4)CC3)c2)cc1.O=C(O)C(F)(F)F	90	35	5
CCCCCc1cc(OCCN(C)C)cc2c1C(=O)CC(C)(C)O2.Cl	98	0	5
CC(C)CCn1c(Sc2ccc(C#N)c([N+](=O)[O-])c2)nnc1-c1cccc(Cl)c1	96	82	33
CCOC(=O)C(Oc1ccc2ccccc2c1)C(=O)OCC	98	0	8
O=[N+]([O-])c1ccc(-n2nc(Cc3ccccc3)n(Cc3cccc(F)c3)c2=S)c(C(F)(F)F)c1	100	100	4
COc1ccc2nccc([C@@H](O)CN3CCC(NCCOc4cc(F)cc(F)c4)CC3)c2c1.O=C(O)C(=O)O	100	86	10
C=CCOC(=O)N1CCC(CNCc2ccc(-c3cccc(-c4nc5ccccc5[nH]4)c3)cc2)C1.O=C(O)C(F)(F)F (stereo not drawn)	100	50	39
C#CCN(Cc1ccc2[nH]c(N)nc(=O)c2c1)c1ccc(C(=O)N[C@@H](CCC(=O)O)C(=O)O)cc1	95	96	45
COC(=O)CCCCCOc1cc(Cc2cnc(N)nc2N)cc(OC)c1OC	90	0	0
CC(C)C(C(=O)Nc1ccc2c(c1)OCO2)c1ccc(Cl)cc1 (stereo not drawn)	98	89	25
Cc1nc2nc(N)nc(N)c2c(C)c1Cc1cccc(C(N)=O)c1.Cl	91	0	59
Clc1ccc(CNc2nc(NCCc3c[nH]cn3)nc(NC3CCCCC3)n2)cc1	100	1	0
Cl.O=S(=O)(Nc1cc2c(cc1O)CCNCC2)c1ccc(-c2ccc(Cl)cc2)cc1	99	0	10
CCCCc1ccc(NC(=O)Nc2ccc3c(c2)CCNCC3)cc1.Cl	95	43	16
Oc1cc2c(cc1CN1CCN(Cc3ccccc3F)CC1)CCC2	98	94	2
COc1ccc2nc3cc(Cl)ccc3c(Nc3ccc(C(=O)O)cc3)c2c1.Cl	94	95	0
Cc1noc(C)c1-c1cccc(CNCc2cccc(-c3ccc(-c4nc5ccccc5[nH]4)s3)c2)c1.O=C(O)C(F)(F)F	100	29	24
CCCCc1cc(NCC)nc(Nc2ccc(F)cc2)n1	98	56	33
